The results in this text go back to PubChem BioAssay (NCATS).

Values joined by “and” are separate entries in the source; they are usually repeats but may differ in a detail not shown here. Equal values may be shown once. Records with an inconclusive call do not appear. Active and inactive are the calls of the source. Calls come from the whole dose curve; as a rule, active = well fitted curve in the direction sought with a large enough effect; inconclusive = small, poorly fitted or top-dose-only effect, or another doubt; inactive = no such curve, though single readings can be large; an effect the other way counts as inactive or inconclusive.

The nature of assay [1]: qHTS of pediatric cancer cell lines to identify multiple opportunities for drug repurposing: Primary screen for LAN-5 cells (AID 1347100). Note: potency is the fitted concentration of half-maximal effect. In short, it runs like this:
(§1)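 Cells (500-1,000/well) in growth media were settled 5 h at 37 degrees C, then given compounds for 48 h. Viability was read as CellTiter-Glo luminescence. Primary runs used MIPE at 11 points (0.78 nM-46 µM) and NPC at 8 points (0.59 nM-46 µM); follow-ups used 11 points.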
On the technique in general: Quantitative high-throughput screening tests each substance at several concentrations.

Assay [2] is described as follows: qHTS of pediatric cancer cell lines to identify multiple opportunities for drug repurposing: Primary screen for OHS-50 cells (AID 1347103). Note: nearly all actives have a fitted effect of over 40% in size. Note: potency is the fitted concentration of half-maximal effect. The procedure, abridged:
(§2)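 Cells (500-1,000/well) rested 5 h, then received compounds for 48 h; metabolically active cells were measured by CellTiter-Glo luminescence. Final concentrations spanned up to 46 µM (MIPE, 11-point) or 0.59 nM-46 µM (NPC, 8-point) in primary screens, 11-point in follow-ups.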

The nature of assay [3]: qHTS of pediatric cancer cell lines to identify multiple opportunities for drug repurposing: Primary screen for RD cells (AID 1347104). Note: nearly all actives have a fitted effect of over 55% in size. Note: potency is the fitted concentration of half-maximal effect. The procedure, abridged:
(§3)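 Viability was measured as metabolically active cells after 48 hours of treatment, read by CellTiter-Glo luminescence. Compounds were tested at multiple final concentrations, giving concentration-response curves.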

The nature of assay [4]: qHTS of pediatric cancer cell lines to identify multiple opportunities for drug repurposing: Primary screen for MG 63 (6-TG R) cells (AID 1347105). Note: nearly all actives have a fitted effect of over 50% in size. Note: potency is the fitted concentration of half-maximal effect. The procedure, abridged:
as §3

Assay [5] can be described thus: qHTS of pediatric cancer cell lines to identify multiple opportunities for drug repurposing: Primary screen for control Hh wild type fibroblast cells (AID 1347106). Note: nearly all actives have a fitted effect of over 55% in size. Note: potency is the fitted concentration of half-maximal effect. In short, it runs like this: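 Viability after 48 h compound treatment at 37C, 500-1,000 cells/well, read as ATP luminescence with CellTiter-Glo. Primary screens used 11-point (MIPE, 0.78 nM-46 µM) or 8-point (NPC, 0.59 nM-46 µM) final concentrations; follow-up screens used 11-point dilutions.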

A short description of assay [6]: qHTS of pediatric cancer cell lines to identify multiple opportunities for drug repurposing: Primary screen for Rh30 cells (AID 1347107). Note: nearly all actives have a fitted effect of over 75% in size. Note: potency is the fitted concentration of half-maximal effect. The procedure, abridged: as §1
A short description of assay [7]: qHTS of pediatric cancer cell lines to identify multiple opportunities for drug repurposing: Primary screen for Rh41 cells (AID 1347108). Note: nearly all actives have a fitted effect of over 70% in size. Note: potency is the fitted concentration of half-maximal effect. In short, it runs like this:
as §3

Assay [8] can be described thus: qHTS of pediatric cancer cell lines to identify multiple opportunities for drug repurposing: Confirmatory screen for NB1643 cells (AID 1347109). Note: nearly all actives have a fitted effect of over 45% in size. Note: potency is the fitted concentration of half-maximal effect. In short, it runs like this: as §1
Assay [9] is described as follows: qHTS of pediatric cancer cell lines to identify multiple opportunities for drug repurposing: Confirmatory screen for A673 cells (AID 1347110).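 Note: cells exposed to compound for 48 h before the viability read; nearly all actives have a fitted effect of over 65% in size.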 Note: potency is the fitted concentration of half-maximal effect. The procedure, abridged: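 Forty-eight-hour viability assay. Follow-up compounds ran at 11-point dilutions; positive control bortezomib at 2.3 uM final, neutral control DMSO.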
Assay [10] is described as follows: qHTS of pediatric cancer cell lines to identify multiple opportunities for drug repurposing: Confirmatory screen for BT-12 cells (AID 1347112). Note: nearly all actives have a fitted effect of over 55% in size. Note: potency is the fitted concentration of half-maximal effect. The procedure, abridged: as §1
Assay [11] in a line: qHTS of pediatric cancer cell lines to identify multiple opportunities for drug repurposing: Confirmatory screen for LAN-5 cells (AID 1347113). Note: nearly all actives have a fitted effect of over 65% in size. Note: potency is the fitted concentration of half-maximal effect. The procedure, abridged:
as §1

Assay [12] in a line: qHTS of pediatric cancer cell lines to identify multiple opportunities for drug repurposing: Confirmatory screen for BT-37 cells (AID 1347117). Note: nearly all actives have a fitted effect of over 55% in size. Note: potency is the fitted concentration of half-maximal effect. The procedure, abridged:
as §1

Assay [13] is described as follows: qHTS of pediatric cancer cell lines to identify multiple opportunities for drug repurposing: Confirmatory screen for control Hh wild type fibroblast cells (AID 1347121). Note: nearly all actives have a fitted effect of over 70% in size. The procedure, abridged:
as §1

Assay [14] can be described thus: qHTS of pediatric cancer cell lines to identify multiple opportunities for drug repurposing: Confirmatory screen for U-2 OS cells (AID 1347122). Note: nearly all actives have a fitted effect of over 65% in size. Note: potency is the fitted concentration of half-maximal effect. The procedure, abridged: as §1
Assay [15] is described as follows: qHTS of pediatric cancer cell lines to identify multiple opportunities for drug repurposing: Confirmatory screen for TC32 cells (AID 1347118).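 Note: cells exposed to compound for 48 h before the read; nearly all actives have a fitted effect of over 65% in size.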 Note: potency is the fitted concentration of half-maximal effect. The procedure, abridged:
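Luminescent CellTiter-Glo read-out of metabolically active TC32 cells after 48 h compound exposure. Primary: MIPE 11-point, 0.78 nM–46 µM; NPC 8-point, 0.59 nM–46 µM. Confirmatory: 11-point dilutions.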

A short description of assay [16]: qHTS of pediatric cancer cell lines to identify multiple opportunities for drug repurposing: Primary screen for BT-12 cells (AID 1347101). Note: nearly all actives have a fitted effect of over 25% in size. Note: potency is the fitted concentration of half-maximal effect. In short, it runs like this:
as §2

Assay [17] is described as follows: qHTS of pediatric cancer cell lines to identify multiple opportunities for drug repurposing: Primary screen for Rh18 cells (AID 1347102). Note: nearly all actives have a fitted effect of over 65% in size. Note: potency is the fitted concentration of half-maximal effect. In short, it runs like this: as §1
Assay [18] is described as follows: qHTS of pediatric cancer cell lines to identify multiple opportunities for drug repurposing: Confirmatory screen for SK-N-MC cells (AID 1347111).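 Note: potency is the fitted concentration of half-maximal effect; cells exposed to compound for 48 h before the readout; nearly all actives have a fitted effect of over 70% in size.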 In short, it runs like this:
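Metabolically active cells were quantified by ATP-dependent luminescence (CellTiter-Glo, 15 min at room temperature) following 48 h treatment. Cells had been plated at 500-1,000 per well and settled for 5 h beforehand.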

Assay [19] in a line: qHTS of pediatric cancer cell lines to identify multiple opportunities for drug repurposing: Confirmatory screen for DAOY cells (AID 1347114). Note: nearly all actives have a fitted effect of over 65% in size. Note: potency is the fitted concentration of half-maximal effect. The procedure, abridged: (§4)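 Viability measured as metabolically active cells via CellTiter-Glo luminescence following 48 hours of compound exposure, 11-point dilutions in confirmatory testing. 500-1,000 cells/well plated 5 hours before dosing; controls were DMSO and 2.3 µM bortezomib.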

The nature of assay [20]: qHTS of pediatric cancer cell lines to identify multiple opportunities for drug repurposing: Confirmatory screen for SJ-GBM2 cells (AID 1347116). Note: nearly all actives have a fitted effect of over 60% in size. In short, it runs like this:
as §4

Turning to `N#Cc1ccc(NC(=O)Nc2ccccc2Br)c2n[nH]nc12`, the values for the Potency in [1] and in [2] were 26.4 µM (active) and 21.7 µM (active), respectively. The Potency result in assay [3], in assay [4], in assay [5], in assay [6] and in [7] was “inactive” in each case.
For the compound `CC[C@]1(O)C[C@@H]2CN(CCc3c([nH]c4ccccc34)[C@@](C(=O)OC)(c3cc4c(cc3OC)N(C=O)[C@@H]3C45CCN4CC=C[C@](CC)([C@H]45)[C@@H](OC(C)=O)[C@]3(O)C(=O)OC)C2)C1` (stereo not given in full), the Potency result in assay [1], in assay [2], in assay [4], in assay [5], in assay [6] and in assay [8] was “inactive” in each case. The Potency result in assay [9], in assay [10], in [11], in assay [12], in assay [13] and in [14] was “inactive” each time.
On to `CCC(=O)NC[C@H](Cc1ccc(OCCc2nc(-c3ccccc3)oc2C)cc1)NC(C)=CC(=O)c1ccc(C(F)(F)F)cc1`, for which the Potency is 3.32 µM (active) in assay [1] and 12.2 µM (active) in assay [2]. The Potency entry in assay [5] was “inactive”.
As for `CC[C@@H]1C=C(C)C[C@H](C)C[C@H](OC)[C@H]2O[C@@](O)(C(=O)C(=O)N3CCCC[C@@H]3C(=O)O[C@H](C(C)=C[C@@H]3CC[C@H](Cl)[C@H](OC)C3)[C@H](C)[C@@H](O)CC1=O)[C@H](C)C[C@H]2OC`, the Potency in assay [1] is 11.8 µM (active); in assay [2], 8.63 µM (active); in assay [15] it was 18.5 µM (active). Further, the Potency entry in [4], in assay [5], in [6], in assay [9] and in [13] was “inactive” throughout.
Consider `N#CC1(c2ccc(NC(=O)c3cccnc3NCc3ccncc3)cc2)CCCC1`, for which the Potency result in assay [1], in assay [3], in assay [4], in assay [5], in assay [6] and in [7] was “inactive” throughout.
For `CC(C)C(=O)Oc1ccc(CO)cc1[C@H](CCN(C(C)C)C(C)C)c1ccccc1`, the Potency entry in [16], in assay [17], in [3], in assay [4], in [5] and in assay [6] was “inactive” in each case.
Regarding `NC[C@@H]1O[C@@H](O[C@H]2[C@@H](O)[C@H](O[C@@H]3[C@@H](O)[C@@H](N)C[C@H](N)[C@H]3O[C@H]3O[C@H](CN)[C@@H](O)[C@@H](O)[C@H]3N)O[C@H]2CO)[C@H](N)[C@@H](O)[C@@H]1O`, the Potency result in [16], in assay [17], in assay [2], in [3], in assay [4] and in assay [5] was “inactive” throughout. For the same compound, the Potency entry in assay [6] and in [7] was “inactive” each time.
As to `CN(C)c1cc(NC(=O)CNC(C)(C)C)c(O)c2c1C[C@@H]1C[C@H]3[C@H](N(C)C)C(=O)C(C(N)=O)=C(O)[C@@]3(O)C(=O)C1=C2O`, the Potency result in [16], in [17], in assay [2], in assay [3], in [4] and in assay [5] was “inactive” throughout. In addition, the Potency entry in assay [6] and in [7] was “inactive” in each case.
Consider `CC(=O)Nc1ccc([C@H](C)C(=O)Nc2ncc(C(C)C)s2)cc1`, for which the Potency in assay [16] was 1.22 µM (active); in assay [17] it was 7.43 µM (active); in assay [2] it was 3.85 µM (active); in assay [3], 4.18 µM (active); in [4], 1.87 µM (active); in assay [7], 7.43 µM (active). Moreover, the Potency in assay [9] was 2.61 µM (active); in assay [18], 8.27 µM (active); in [10], 3.69 µM (active); in assay [11] it was 3.69 µM (active); in assay [19], 4.65 µM (active); in assay [12], 4.14 µM (active). The results for the Potency in [15] and in assay [14] were 7.37 µM (active) and 1.47 µM (active), respectively. The Potency entry in assay [6] and in assay [13] was “inactive” in each case.
Take `CN(C)Cc1cccc(N=C(c2ccccc2)c2c(O)[nH]c3cc(C(=O)N(C)C)ccc23)c1`: the Potency is 6.85 µM (active) in assay [16] and 17.2 µM (active) in [2].
Take `O=C(CCCCCCC(=O)Nc1ccccc1)NO`: the Potency was 6.92 µM (active) and 17.2 µM (active) in assay [16]; 2.99 µM (active) and 4.18 µM (active) in [17]; 2.19 µM (active) and 2.73 µM (active) in assay [2]; 5.31 µM (active) and 6.62 µM (active) in [3]; 3.35 µM (active) and 3.72 µM (active) in assay [4]; 3.35 µM (active) and 5.9 µM (active) in [7]. For the same compound, the Potency result in assay [13] is “inactive”.
Consider `CC1(C)CCC(CN2CCN(c3ccc(C(=O)NS(=O)(=O)c4ccc(NCC5CCOCC5)c([N+](=O)[O-])c4)c(Oc4cnc5[nH]ccc5c4)c3)CC2)=C(c2ccc(Cl)cc2)C1`, for which the Potency is 30.6 µM (active) in [16]; 10.5 µM (active) in assay [17]; 15.3 µM (active) in assay [2]; 18.7 µM (active) in [3]; 11.8 µM (active) in assay [4]; 18.7 µM (active) in [7]. The Potency in assay [8] is 0.261 µM (active); in assay [18] it was 18.5 µM (active); in assay [11], 5.85 µM (active). In addition, the Potency entry in assay [5], in [10], in [19], in assay [20], in [12] and in assay [15] was “inactive” each time. Also, the Potency result in assay [13] is “inactive”.
Regarding `COCCOC(=O)C1=C(C)NC2=C(C(=O)CC(c3ccccc3OC)C2)C1c1cccc(O)c1` (stereo not given), the Potency entry in assay [16] and in assay [5] was “inactive” throughout. Further, the values for the Potency in [2], in assay [3] and in assay [4] were 19.3 µM (active), 18.7 µM (active) and 14.8 µM (active), respectively.
Turning to `CS(=O)c1ccc(-c2nc(-c3ccc(F)cc3)c(-c3ccncc3)[nH]2)cc1` (stereo not given), the Potency is 44.4 µM (active) in assay [16], 44.4 µM (active) in assay [2] and 42.9 µM (active) in assay [3]. In addition, the Potency result in assay [4] and in assay [5] was “inactive” in each case.
As to `N[C@H](CSC(c1ccccc1)(c1ccccc1)c1ccccc1)C(=O)O`, the figures for the Potency in assay [16] and in assay [2] were 27.3 µM (active) and 6.11 µM (active), respectively. In addition, the Potency entry in assay [17], in assay [4], in assay [5], in [6] and in assay [7] was “inactive” throughout.
Turning to `CC[C@H]1OC(=O)[C@H](C)[C@@H](O[C@H]2C[C@@](C)(OC)[C@@H](O)[C@H](C)O2)[C@H](C)[C@@H](O[C@@H]2O[C@H](C)C[C@H](N(C)C)[C@@H]2O)[C@](C)(O)C[C@@H](C)CN(C)[C@H](C)[C@@H](O)[C@]1(C)O`, the Potency result in [16], in [17], in assay [2], in assay [4], in assay [5] and in assay [6] was “inactive” throughout. For the same compound, the Potency entry in assay [7] is “inactive”.
Take `COc1ccc(C2CC(c3ccccc3)=NN2c2ccc(S(N)(=O)=O)cc2)cc1` (stereo not given): in assay [16], the Potency was 21.7 µM (active). For the same compound, the Potency result in [17], in [4], in [5] and in assay [7] was “inactive” throughout.
Regarding `COc1cc(NC(=O)c2ccc(-c3ccc(Cl)cc3)o2)cc(OC)c1`, the Potency result in [16], in assay [17] and in [2] was “inactive” in each case. Moreover, the Potency is 7.43 µM (active) in assay [4], 10.5 µM (active) in [5], 7.43 µM (active) in [6] and 7.43 µM (active) in [7].
Regarding `CC(C)(C)c1cc(C(=O)O)c(NC(=O)Nc2ccc3[nH]ncc3c2)s1`, the Potency result in assay [16], in assay [17], in assay [2], in [4] and in [5] was “inactive” in each case.
